SW480 rereplic – DNA re-replication induction in SW480 cells; SW480 DNA re-replication, Hoechst DNA content imaging, 48 h; Potency, µM (doses to about 46.1 µM), for inactives: at the highest dose re-replication activation, most hits filed as activators; actives 1.8% (n = 340,000); also: % of control where 0% means no effect; nearly all actives have a fitted effect of over 55% in size
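Cells (250 per well) received 23 nL compound or DMSO by pin tool and were kept 48 hr at 37 C, 5% CO2. Nuclei were then stained with Hoechst for 40 min and scanned for DNA content.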
KB-3-1 tox – KB-3-1 parental cell cytotoxicity; KB-3-1 viability, CellTiter-Glo ATP luminescence, 72 h; Potency, µM (titrated, usually from 46.1 µM), usual class: cytotoxic; actives 1.4% (n = 400,000); AID 1347075; also: % is scaled to controls: 0 for no effect and ±100 for the full control effect; nearly all actives have a fitted effect of over 60% in size
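Using CellTiter-Glo luminescence, growth of non-resistant KB-3-1 adenocarcinoma cells is assessed 72 h after pin-tool compound addition at 37 °C. Normalized responses across the concentration series yield fitted curves.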
HT1080 IDH1KD tx – kills HT-1080 cells with IDH1 knockdown. HT-1080 IDH1 knockdown viability, ATP luminescence, 48 h. Potency, µM (series often up to 46.1 µM), for the others: top-dose activity, negative = toxicity, actives largely listed as cytotoxic. actives 2% (n = 360,000). AID 686971;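 also: 0% = DMSO wells and -100% = cell-free medium wells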
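In this qHTS, HT-1080 cells depleted of IDH1 are exposed for 48 h at 37 °C to compound titrations. Toxicity is scored from CellTiter-Glo luminescence, with DMSO as full viability and medium alone as none.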
MCF10A rereplic – induces DNA re-replication in MCF 10a normal breast cells. actives 2.9% (n = 350,000). Potency, µM (titrated, usually from 46.1 µM), for the others: top-dose activity, positive = re-replication, hits mostly activators. MCF 10A DNA re-replication, Hoechst nuclear intensity, 48 h. AID 624296; also: % of control where 0% means no effect; nearly all actives have a fitted effect of over 50% in size
HT1080-NT tox – kills 2HG-producing HT-1080-NT fibrosarcoma cells; Potency, µM (doses to about 46.1 µM), for inactives: top-dose activity, negative = less viability, most hits filed as cytotoxic; actives 1.6% (n = 360,000); HT-1080-NT fibrosarcoma viability, CellTiter-Glo ATP luminescence, 48 h;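 also: NT is the 2HG producing partner of a matched IDH1 knockdown line; 0% = DMSO-treated cells and -100% = media-only wells without cells; nearly all actives have a fitted effect of over 55% in size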
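Read-out is CellTiter-Glo luminescence after 10 minutes at room temperature, following 48 hours' compound treatment of HT-1080-NT cells (750 cells/well, RPMI, 5% FBS, 37 degrees C).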
KB-V1 MDR tox – KB-V1 MDR subline cytotoxicity; KB-V1 MDR cells viability, CellTiter-Glo, 72 h; Potency, µM (highest dose often 46.1 µM), hits mostly cytotoxic; actives 3.4% (n = 400,000); AID 1347076; also: % is scaled to controls: 0 for no effect and ±100 for the full control effect; nearly all actives have a fitted effect of over 60% in size
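KB-V1 cells (P-gp-expressing MDR subline of KB-3-1) in phenol-red-free DMEM with 10% FBS were exposed to library compounds over a concentration series for 72 h at 37 degrees C. Viability read by CellTiter-Glo luminescence; concentration-effect curves fitted after normalization.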
Active calls of the source: *; i = inactive; ? = inconclusive; · = no result given; [ ] = remark or other dose. Rows were chosen to be rich in hits. Some 8% of all compounds tested hit in one or more screens of this group. Calls follow the shape of the dose curve; as a rule, active = well fitted curve in the direction sought with a large enough effect; inconclusive = small, poorly fitted or top-dose-only effect, or another doubt; inactive = no such curve, though single readings can be large; an effect the other way counts as inactive or inconclusive. Potency is read from the fitted curve at half-maximal effect.

SMILES	SW480 rereplic	KB-3-1 tox	HT1080 IDH1KD tx	MCF10A rereplic	HT1080-NT tox	KB-V1 MDR tox
CCc1ccc(NC(=O)C(=O)NCC(c2cccnc2)N2CCN(Cc3ccccc3)CC2)cc1 (centres undefined)	·	i	·	·	·	i
CCOC(=O)N1CCC(NC(=O)c2cnn(-c3ccc(OC)cc3)c2C2CCN(C(=O)OC(C)(C)C)CC2)CC1	·	i	·	·	·	i
O=C(Nc1ccc(N2CCOCC2)cc1)Nc1ccc2nc(-c3ccco3)c(-c3ccco3)nc2c1	18%	?	5µM*	9.2µM*	2.8µM*	?
CN(C)c1ccc(/C=C(\C#N)c2nc(-c3ccc(Cl)c(Cl)c3)cs2)cc1	·	i	·	·	·	?
CC(C)c1ccc(NC(=S)NCc2cccs2)cc1	?	i	?	?	11µM*	23µM*
COC(=O)c1[nH]c2cc(OC)ccc2c1NC(=O)CCN1CCN(c2ccccc2)CC1	-7%	i	22%	62%[0.0737 µM]	6%	i
COc1ccc(-c2cc(C(F)(F)F)n3nc(C(=O)Nc4sc5c(c4C#N)CCC(C)C5)cc3n2)cc1OC (centres undefined)	·	?	·	·	·	i
CCN(CC)C(=O)Cn1c(=O)n(-c2ccc(Cl)cc2)c(=O)c2c3c(sc21)CCC3	·	i	·	·	·	i
Cc1cc2ccccc2n1CCNC(=O)c1ccccc1	23%	i	-1%	?	2%	i
COc1ccccc1CNC(=O)/C(C#N)=C/c1ccc(OC)c(OC)c1OC	-11%	i	4%	18µM*	-1%	i
Cc1n[nH]c(C)c1S(=O)(=O)N(CC(=O)NCc1ccccc1Cl)c1ccc(C(C)C)cc1	·	i	·	·	·	i
CCCCc1ccc(NC(=O)C(=O)NCCN2CCN(Cc3ccc([N+](=O)[O-])cc3)CC2)cc1	10%	i	-1%	3.3µM*	0%	?
COc1ccc(NC(=O)CC2C(=O)N(c3ccccc3)C(=O)N2CCc2sccc2C)cc1 (centres undefined)	·	i	·	·	·	i
CN(C)c1ccc(-c2nc3cnccn3c2Nc2ccc3c(c2)OCCO3)cc1	-18%	i	2%	18µM*	15%	i
O=C(Nc1ccc2c(c1)OCCO2)C1CCN(S(=O)(=O)c2cccs2)CC1	-1%	i	22%	10%	-1%	15µM*
COc1ccccc1N1CCN(/N=C/c2ccc(Cl)c([N+](=O)[O-])c2)CC1	-9%	i	-8%	12%	3%	i
COc1cc(-c2cc3nc(NCCN(C)C)ccn3n2)cc(OC)c1OC	·	i	-4%	·	-3%	i
CC1(C)Cc2c(C#N)c(N3CCN(C(=O)c4ccccc4)CC3)nc(Cc3ccccc3)c2CO1	7%	?	?	3%	?	18µM*
COC(=O)c1ccccc1NC(=O)Cc1nc(-c2ccc(OC)cc2)no1	·	i	·	·	·	?
Cc1cccc(OCCn2c(-c3ccc(Cl)cc3)nc3ccccc3c2=O)c1C	·	i	·	·	·	i
CCCCN(C=O)c1c(CC)nc2ccc(C(=O)Nc3cc(-c4ccccc4)ccc3OC)cn12	·	?	?	·	?	23µM*
CC/C(=N\NC(=O)c1ccc(CN(C)S(=O)(=O)c2ccc(C)cc2)cc1)c1ccc(OC(F)F)cc1	?	?	-5%	-3%	-9%	15µM*
CCOC(=O)C1CCCN(S(=O)(=O)c2cc(OCC(=O)NC3CCCCC3)c(C)cc2Cl)C1 (centres undefined)	2%	i	-9%	10%	-3%	16µM*
CC(C)OC(=O)NC(C)(C)COC(=O)Nc1cccc(Cl)c1	-7%	?	-18%	1%	-24%	9.2µM*
Oc1c(Cl)cc(Cl)cc1CNc1ccc(Br)cn1	2%	i	?	11µM*	?	i
COc1ccc(/C=C2\SC(=S)N(CCC(=O)NCCCn3ccnc3)C2=O)cc1	-23%	i	2%	1%	3%	i
